Source: PubChem (National Center for Advancing Translational Sciences (NCATS))
aGal spleen mod: inhibits or activates alpha-galactosidase in human spleen homogenate; P06280; Potency, µM (doses to about 80 µM), inactives show at the highest dose activity change, negative = inhibition, actives largely listed as inhibitors; hit rate 0.008% among 240,000; human spleen homogenate, 4MU-alpha-Gal fluorescence, 40 min;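 further: potency means the concentration at half of the fitted maximal effect; 0% = enzyme with vehicle and -100% = no enzyme basal signal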
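Human spleen homogenate (1 ug) was the enzyme source, with 4-methylumbelliferyl-alpha-D-galactopyranoside (1 mM final) in pH 5.0 citrate buffer with 0.01% Tween-20. Compounds were titrated; after 40 min at 37C, NaOH/glycine stop, 4-MU fluorescence read; AC50 from Hill fits.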
GAA glycogen mod: alters human alpha-glucosidase cleavage of glycogen; AID 2100; hit rate 0.38% among 300,000; P10253; recombinant GAA, glycogen substrate, Amplex Red glucose oxidase fluorescence; Potency, µM (titrated, usually from 76.4 µM), for the others: at the top dose activity change, negative = inhibition, actives largely listed as inhibitors;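 further: potency means the concentration at half of the fitted maximal effect; 0% = full enzyme reaction and -100% = no-enzyme basal signal; the screen sought inhibitors and activators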
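Recombinant enzyme (4 nM final) with compounds titrated up to 77 uM and bovine liver glycogen (30 ug) in citrate pH 5.0, 0.01% Tween-20, 37 C 40 min. Released glucose detected by Amplex Red/glucose oxidase (Ex 573/Em 610); AC50 from Hill fits.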
aGlu spleen mod: lysosomal alpha-glucosidase (human) modulation; Potency, µM (top dose mostly 79.9 µM), for the others: at the top dose activity change, negative = inhibition, usual class: inhibitors; human spleen homogenate, 4-MU-alpha-glucoside fluorescence; hit rate 0.006% among 240,000; P10253; AID 2112;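 further: potency means the concentration at half of the fitted maximal effect; 0% = enzyme with vehicle and -100% = no enzyme basal signal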
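AC50 values come from Hill-equation fits of concentration-response data, normalized to no-enzyme and full-activity controls. Enzyme source: 1 ug human spleen homogenate; 1 mM fluorogenic 4-MU glucoside, pH 5.0 citrate buffer, 37 C, 40 min.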
GAA inhib: blocks human lysosomal alpha-glucosidase. P10253. Potency, µM (highest dose often 76.9 µM), for the others: at the top dose activity change, negative = inhibition, hits mostly inhibitors. hit rate 0.005% among 200,000. purified human GAA, 4-MU-alpha-glucoside fluorescence;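 further: potency means the concentration at half of the fitted maximal effect; plate controls were uninhibited enzyme wells for no effect and no-enzyme background for full effect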
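qHTS format, compound range up to 77 uM. Human lysosomal enzyme at 4 nM, 400 uM 4-MU glucoside substrate, pH 5.0, 20 min room temperature; fluorescence after alkaline stop gives activity normalized to controls.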
GLA inh pH 4.5: alpha-galactosidase A (human) inhibition, pH 4.5 | AID 1467 | purified enzyme, 4-MU-alpha-Gal fluorescence, pH 4.5 | activity change, negative = inhibition, % at 105 µM | 230,000 tested, under 10 active | P06280;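 further: 0% = full activity with enzyme and -100% = basal without enzyme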
Target sequence (P06280 whole entry, looked up): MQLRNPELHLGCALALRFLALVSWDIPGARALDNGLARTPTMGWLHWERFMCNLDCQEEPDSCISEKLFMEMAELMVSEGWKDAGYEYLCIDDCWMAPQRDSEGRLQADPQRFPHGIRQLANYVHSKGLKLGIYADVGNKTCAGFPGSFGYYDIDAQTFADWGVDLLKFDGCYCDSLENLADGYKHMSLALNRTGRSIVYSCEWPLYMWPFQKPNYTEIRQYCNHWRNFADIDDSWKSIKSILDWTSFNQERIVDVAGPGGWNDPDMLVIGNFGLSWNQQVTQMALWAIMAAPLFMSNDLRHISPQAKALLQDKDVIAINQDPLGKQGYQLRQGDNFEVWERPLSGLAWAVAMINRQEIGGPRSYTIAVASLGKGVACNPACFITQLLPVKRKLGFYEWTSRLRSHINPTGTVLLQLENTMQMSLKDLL
N370S GC mod: inhibitors or activators of N370S glucocerebrosidase for Gaucher disease. P04062. N370S GC spleen homogenate, 4MU-glucoside fluorescence. Potency, µM (doses to about 59.4 µM), without a hit: at the top dose activity change, negative = inhibition, most hits filed as inhibitors. hit rate 0.092% among 330,000;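 further: potency means the concentration at half of the fitted maximal effect; 0% = full enzyme activity and -100% = no enzyme basal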
* marks the source's active call; other numbers are inactive results; ? = inconclusive; . = no result given; [ ] = remark or other dose. The list is not random: actives were taken first. Their share in the collection is about 0.43%. The call rests on the fitted dose curve; in most records, active means well fitted curve in the direction sought with a large enough effect; inconclusive means small, poorly fitted or top-dose-only effect, or another doubt; inactive means no such curve, though single readings can be large; an effect the other way counts as inactive or inconclusive.

SMILES	aGal spleen mod	GAA glycogen mod	aGlu spleen mod	GAA inhib	GLA inh pH 4.5	N370S GC mod
CC1CN(C(=O)c2cc3cc(Br)ccc3[nH]2)CC(C)O1 (centres undefined)	.	-4%	.	.	.	-13%
CSCC[C@H](NC(=O)[C@H](CC(C)C)NC(=O)[C@H](CO)NC(=O)[C@H](CCC(=O)O)NC(=O)[C@H](CC(C)C)NC(=O)[C@H](Cc1ccc(O)cc1)NC(=O)[C@H](CCCCN)NC(=O)[C@H](CCCCN)NC(=O)[C@H](C)NC(=O)[C@H](CO)NC(=O)[C@H](CC(C)C)NC(=O)[C@H](CCC(N)=O)NC(=O)CNC(=O)[C@H](CC(C)C)NC(=O)[C@H](CC(C)C)NC(=O)[C@H](CCCCN)NC(=O)[C@H](CO)NC(=O)[C@H](Cc1ccccc1)NC(=O)[C@H](CC(=O)O)NC(=O)[C@H](CO)NC(=O)[C@@H](NC(=O)[C@H](Cc1ccccc1)NC(=O)[C@@H](NC(=O)CNC(=O)[C@H](CC(=O)O)NC(=O)[C@H](C)NC(=O)[C@@H](N)Cc1cnc[nH]1)C(C)C)[C@@H](C)O)C(N)=O	5%	.	-1%	.	.	-2%
Cc1ccc(S(=O)(=O)N/N=C/c2ccc(O)cc2O)cc1[N+](=O)[O-]	6%	25µM*	-1%	.	2	8%
O=C(CSc1cn(CCNC(=O)c2ccccc2F)c2ccccc12)Nc1ccc2c(c1)OCCO2	.	8%[76.3 µM]	.	.	.	.
Oc1cc(O)c2c(c1)O[C@H](c1ccc(O)c(O)c1)[C@H](O)C2	7%[29.1 µM]	10µM*	11%[29.1 µM]	.	7	-6%
CCOc1ccc(N2C(=O)CC(N3CCc4ccccc43)C2=O)cc1 (centres undefined)	-1%	14µM*	0%	-3%	1	11%[12.8 µM]
Cc1cc(Nc2ccccc2)n(-c2ccccc2)n1	3%	12µM*	-2%	-7%	-3	-3%
O=S(=O)(c1ccc(Cl)cc1)N1CCN(c2nc(-c3cccs3)nc3ccccc23)CC1	10%	-7%	5%	?	-9	0.45µM*
CCOC(=O)c1c(N)sc2c1CCCC2	4%	35µM*	-8%	2%	2	-2%
O=C(NNc1cccc(Cl)n1)c1c(Cl)cccc1Cl	0%	8.9µM*	-29%	8%	9	7%
Cc1ccc(-n2nc(C)c3c2OC(N)=C(C#N)C3c2ccoc2)cc1 (centres undefined)	4%	22µM*	-3%	-4%	9	-24%
Cc1ccc(S(=O)(=O)N2CCN(CC(=O)N/N=C\c3ccc(O)c(O)c3)CC2)cc1	-18%	6.3µM*	?	.	4	-20%
CC1(C)CC(=O)C=C(NNC(=O)c2ccccc2O)C1	0%	45µM*	2%	-11%	0	9%
c1csc(-c2nc3ccccn3c2Nc2ccc3c(c2)OCCO3)c1	.	13µM*	.	.	.	.
NNc1ccc2nnc(C(F)(F)C(F)(F)C(F)(F)F)n2n1	5%	32µM*	4%	8%	6	13%
COc1cc(C2NC(=O)NC(C)=C2C(=O)OCc2ccc(C)cc2)cc(OC)c1OC (centres undefined)	.	6%[76.3 µM]	.	.	.	-15%
CCc1cccc(C)c1Nc1c(-c2cccs2)nc2nc(C)cc(C)n12	.	-28%[76.3 µM]	.	.	.	.
CCOC(=O)c1cc(-c2ccc(C)cc2)n(CC(=O)Nc2ccc(OC)c(Cl)c2)c1C	.	-12%[76.3 µM]	.	.	.	.
Oc1ccc(/C=N/NC(=S)N/N=C/c2ccc(O)cc2)cc1	-16%	3.5µM*	2%	5%	3	-4%
O=C1CC(Nc2ccccc2)C(=O)N1c1ccc(N2CCOCC2)cc1 (centres undefined)	9%	6%	-5%	-8%	8	-24%
O=C1OCC2=C1C(c1ccc(F)cc1)Sc1ccccc1N2 (centres undefined)	-1%	3%	-8%	-8%	-4	18µM*
CSc1ncnc2c1ncn2C1OC(CO)C(O)C1O (centres undefined)	-1%	.	-7%	.	-2	3%
O=C1c2ccccc2C(=O)N1Cc1cc(Cl)c(O)c([N+](=O)[O-])c1	.	0%	.	.	.	-6%
CCCCc1nc2c(c3c1C[C@H](C)OC3)CN(S(=O)(=O)c1c(C)noc1C)CC2	-8%[17.5 µM]	.	-5%[17.4 µM]	.	1	-7%[12.8 µM]
Oc1ccccc1-c1nc2cnccn2c1Nc1ccc2c(c1)OCCO2	3%	7.9µM*	-3%	?	-5	15%
COc1ccc(C2CC(c3ccccc3)Oc3ccc(OC)cc32)cc1 (centres undefined)	14%	.	2%	.	.	-1%
COC(=O)c1cc(O)c(OCc2ccccc2)c(O)c1	4%	-25%	-15%	-3%	-5	-2%
Cc1ccn2c(Nc3ccccc3C)c(-c3ccccn3)nc2c1	0%	4µM*	-5%	0%	0	-16%
